# From PubChem BioAssay (NCI)
# About 83,000 compounds went through this panel and 20% of them were active in at least one assay; those are over-represented in the sample as a whole.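 Cells were grown in 96-well plates and exposed to the test compound at a single concentration for 48 hours; results are reported as percent growth, with values below 10 considered active.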 A number with no mark means an inactive call. Activity calls are given as the source filed them.
# Assays:
# Assay in all cases: NCI-60 one-dose screen, 48 h (100 = growth as untreated, 0 = no growth, -100 = all killed)
# Conditions in all cases: 10 µM unless noted
# SK-MEL-2 melanoma = test system: SK-MEL-2 melanoma
# EKVX NSCLC = test system: EKVX NSCLC
# SN12C renal = test system: SN12C renal
# UO-31 renal = test system: UO-31 renal
# TK-10 renal = test system: TK-10 renal
# ACHN renal = test system: ACHN renal
# CAKI-1 renal = test system: CAKI-1 renal
# A498 renal = test system: A498 renal
# CCRF-CEM leukemia = test system: CCRF-CEM leukemia
# MOLT-4 leukemia = test system: MOLT-4 leukemia
Compound,growth (SK-MEL-2 melanoma),growth (EKVX NSCLC),growth (SN12C renal),growth (UO-31 renal),growth (TK-10 renal),growth (ACHN renal),growth (CAKI-1 renal),growth (A498 renal),growth (CCRF-CEM leukemia),growth (MOLT-4 leukemia)
O=C(OC[C@@H]1CO1)c1cccc2c(=O)c3ccccc3[nH]c12,-70.8% (active),-16.8% (active),-46.9% (active),-20.7% (active),-6.41% (active),-41.2% (active),-13.2% (active),-44.4% (active),2.83% (active),1.32% (active)
COc1ccc(C/C(C)=C(/c2ccc(OCCN3CCCCCC3)cc2)c2ccc(OC(=O)NCc3ccccc3)cc2)cc1,94.9%,87.6%,71.3%,62.7%,87.8%,101%,92.8%,97.3%,58%,41.2%
COc1cc(/C=C\c2cc(/C=C\c3ccc(O)c(OC)c3)n(C(=O)CNc3ccc(Cl)cc3)n2)ccc1O,9.05% (active),42.2%,22.5%,15.9%,47.2%,23.6%,29.3%,44.5%,10%,8.25% (active)
C=CCCC(=O)N1C=CC(=O)[C@H](O)[C@@H]1/C=C/c1ccccc1,77.7% [100 µM],37.4% [100 µM],42% [100 µM],29% [100 µM],54.9% [100 µM],28.1% [100 µM],15.7% [100 µM],83.4% [100 µM],27.7% [100 µM],36.5% [100 µM]
COP(=O)(OC)c1nnn(-c2cccc([N+](=O)[O-])c2)c1C,106%,106%,104%,84.5%,99%,106%,97.2%,101%,104%,101%
O=C1NC(=O)c2c1c1c3ccccc3[nH]c1c1oc3ccc(F)cc3c21,89.4%,56.4%,74.6%,25%,70.6%,43.2%,41.2%,-6.99% (active),73.6%,76.2%
CCN(CC)CCCC(C)Nc1ccc2cc(OC)ccc2n1 (stereo not given),116%,91.4%,104%,91.3%,106%,107%,101%,84.5%,107%,116%
CN(C)c1ccc(/C=C/C(=O)c2ccc(Nc3nc(Nc4ccc(F)cc4)nc(Nc4ccc(Cl)cc4)n3)cc2)cc1,52.6%,67.2%,101%,59.2%,97.9%,75.3%,70.9%,83.4%,4.13% (active),-3.06% (active)
COc1ccc2c(c1)c(-c1nonc1-c1cn(C)c3ccc(OC)cc13)cn2C,41.8%,47.4%,43.8%,49%,71.2%,51.7%,31.9%,18.4%,26.6%,25.4%
CC(O)c1ncc(/C=C2\SC(=S)N(Cc3ccccc3)C2=O)s1 (stereo not given),91%,101%,110%,85.8%,33.7%,95.6%,93.4%,100%,98.6%,108%
O=C(O)CCCn1c(SCc2c(Cl)cccc2Cl)nc2ccsc2c1=O,31.3%,52.2%,53.3%,37.5%,48%,46.7%,30.6%,-1.92% (active),19.6%,21.7%
O=C(Nc1ccccc1O)c1ccccc1Nc1ccnc(C(F)(F)F)c1,104%,93%,87.3%,66.2%,136%,93.8%,98.3%,145%,84.8%,74.5%
NC(=O)c1ccc(NC(=O)c2oc3ccccc3c2-c2cnn(-c3ccccc3)c2)cc1,61.5% [50 µM],7.54% [50 µM] (active),14.7% [50 µM],-1.76% [50 µM] (active),44.5% [50 µM],-11.1% [50 µM] (active),-29.4% [50 µM] (active),16.4% [50 µM],73.1% [50 µM],61.2% [50 µM]
COc1cc(/C=N/Nc2ccccc2F)cc(OC)c1OC,90.2%,87.4%,97.1%,68.8%,157%,81.3%,50.8%,92.8%,75.2%,83.9%
N=C(N)SCc1cccc2c(CSC(=N)N)cccc12,106%,107%,94%,84.9%,106%,108%,94.4%,87.2%,119%,119%
O=C(CBr)CN1C(=O)c2ccccc2C1=O,108%,107%,109%,88.8%,100%,104%,98.6%,88.2%,111%,104%
CC(C)(CO)N(CCO)CCO,100%,116%,99.1%,87.4%,95.5%,97.1%,100%,111%,92.8%,104%
COc1ccc(Nc2ncc(C(N)=O)c(NCCCNC(=O)C3CCC3)n2)cc1,51.8%,96.2%,30.9%,2.37% (active),34.4%,44.9%,34.7%,105%,43.7%,38.7%
Cc1cc(N2CCCCC2)nc(N2CCN(CC(=O)Nc3ccc4c(ccn4Cc4ccccc4)c3)CC2)n1,65.6%,62.1%,64.2%,30%,84%,76.6%,56.3%,8.63% (active),64.5%,52.6%
Cn1cc(-c2nn3cc(-c4ccccc4)nc3s2)c2ccccc21,79.6%,72.5%,78.7%,42.8%,95.5%,74.2%,55.3%,85.3%,76.4%,65.3%
O=C(CSc1nc2ccc([N+](=O)[O-])cc2[nH]1)Nc1cccc([N+](=O)[O-])c1,49.2%,48.8%,49.6%,33.4%,69.5%,62.5%,41.2%,31.7%,40.8%,43.6%
CN(Cc1cnc2nc(N)nc(N)c2n1)c1c(Cl)cc(C(=O)NC(CCC(=O)O)C(=O)O)cc1Cl (stereo not given),59.8%,42.4%,26.3%,11.5%,36%,29%,-20% (active),47.7%,34.8%,25.8%
O=C(CN1C(=O)NC2NC(=O)NC21)N/N=C/c1ccc(Cl)cc1Cl (stereo not given),113%,101%,104%,84.3%,101%,105%,88.2%,112%,107%,105%
Cc1cc(C)c(-c2c(O)c(Br)c(-c3c(C)cc(C)c(Br)c3C)c(O)c2Br)c(C)c1Br,-22.3% (active),19.2%,37.2%,-29.9% (active),12%,14.1%,5.75% (active),64.7%,35.6%,28.9%
Cn1c(O)c(C(/C=C/c2ccccc2)=Nc2ccccc2N)c(=O)n(C)c1=O,129%,82%,96.1%,83.4%,134%,99.3%,102%,130%,67.3%,-43.5% (active)
Cn1cc(C(=O)c2nc(-c3c[nH]c4ccc(Br)cc34)no2)c2cc(Br)ccc21,109%,60.5%,80.1%,67%,99.9%,80.9%,67.4%,106%,45.6%,85%
